{"source": "PubChem BioAssay (NCATS)", "note": "Inconclusive results are not listed. Active and inactive are the calls of the source. Calls follow the shape of the full dose curve. Potency is read from the fitted curve at half-maximal effect."}
{"experiment": "Cell Viability - HepG2 (AID 433);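 also: potency for ATP loss meaning cytotoxicity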", "settings": "qHTS", "text": "NIH Chemical Genomics Center [NCGC]\nNIH Molecular Libraries Screening Centers Network [MLSCN]\nNational Institutes of Environmental Health Sciences [NIEHS]\nNational Toxicology Program [NTP]\nWe have developed a 1536-well cell-based assay for quantitative high throughput screening (qHTS) against a number of cell lines to determine in vitro cytotoxicity of small molecules. This particular assay uses the HepG2 cell line which is derived from hepatocellular carcinoma.\nNCGC Assay Protocol Summary:\nThe CellTiter-Glo luminescent cell viability assay (Promega) is a homogeneous method to measure the number of viable cells in culture. The end point readout of this assay is based on quantitation of intracellular ATP, an indicator of metabolic activity, using the luciferase reaction. Luciferase catalyzes the oxidation of beetle Luciferin to oxyluciferin and light in the presence of ATP. The luminescent signal is proportional to amount of ATP present.\nUsing the CellTiter-Glo luminescent cell viability assay, the amount of cellular ATP was measured in the HepG2 cell line with complete culture medium following compound treatment for 40 hours. The assay was performed in opaque white Kalypsys 1536-well plates. In the screen, tamoxifen and doxorubicin were used as positive controls. Library compounds were measured for their ability to cause acute toxicity in the cell line, as reflected by a decrease in intracellular ATP levels, in a concentration-dependent manner. Data were normalized to the controls for basal activity (DMSO only) and 100% inhibition (100 uM tamoxifen). AC50 values were determined from concentration-response data modeled with the standard Hill equation.\nqHTS protocol fo CellTiter Glo HepG2 cellular assay\n[Step] [Parameter] [Value] [Description]\n1. Reagent; 5 uL; 1500 HepG2 cells/well\n2. Time; 5 hr; 37 °C incubation\n4. Controls; 23 nL; Tamoxifen 0.34 uM to 100 uM & Doxorubicin 0.02 nM to 100 uM\n5. Time; 40 hr; 37 °C incubation\n6. Reagent; 5 uL; CellTiter Glo reagent\n7. Time; 20 min; Room Temperature\n8. Detection; Luminescence; Viewlux plate reader\nKeywords: cell viability, cytotoxicity, HepG2 cell line, luminescence, NTPHTS, NTPHTS_NCGC, NIEHS, EPA, DSSTox, MLSMR, MLSCN, NIH Roadmap, qHTS, NCGC"}
{"compound": "O=S(=O)(O)c1ccccc1", "Potency": "> 92 µM (inactive)"}
{"compound": "O=C(O)c1ccccc1C(c1ccc(O)cc1)c1ccc(O)cc1", "Potency": "> 92 µM (inactive)"}
{"compound": "Cc1ccc([N+](=O)[O-])c(C)c1", "Potency": "> 92 µM (inactive)"}
{"compound": "COc1cc(/C=C/c2ccccc2)oc(=O)c1", "Potency": "> 92 µM (inactive)"}
{"compound": "C=CCOC(=O)c1ccccc1C(=O)OCC=C", "Potency": "> 92 µM (inactive)"}
{"compound": "O=[N+]([O-])c1cccc(Cl)c1Cl", "Potency": "> 92 µM (inactive)"}
{"compound": "COC(=O)CCCCC(=O)OC", "Potency": "> 92 µM (inactive)"}
{"compound": "Cc1ccc([N+](=O)[O-])cc1N", "Potency": "> 92 µM (inactive)"}
{"compound": "Cc1c(N=C=O)cccc1N=C=O", "Potency": "> 92 µM (inactive)"}
{"compound": "CCCCCCCCCCCCCCC1CO1", "note": "(stereo not given)", "Potency": "> 92 µM (inactive)"}
{"compound": "CCO", "Potency": "> 92 µM (inactive)"}
{"compound": "C[C@H](CCC(=O)O)[C@H]1CC[C@H]2[C@@H]3CC[C@@H]4C[C@H](O)CC[C@]4(C)[C@H]3CC[C@]12C", "Potency": "> 92 µM (inactive)"}
{"compound": "COc1ccc(/C=C/c2cc(OC)cc(=O)o2)cc1", "Potency": "> 92 µM (inactive)"}
{"compound": "Clc1cc(Cl)c(Cl)c(Cl)c1Cl", "Potency": "> 92 µM (inactive)"}
{"compound": "O=NO", "Potency": "> 92 µM (inactive)"}
{"compound": "COC(=O)c1ccc(C)cc1", "Potency": "> 92 µM (inactive)"}
{"compound": "O=C(O)c1ccc(O)cc1O", "Potency": "> 92 µM (inactive)"}
{"compound": "CN(C)C=O", "Potency": "> 92 µM (inactive)"}
{"compound": "c1ccc2c(c1)[nH]c1ccccc12", "Potency": "> 92 µM (inactive)"}
{"compound": "O=C(/C=C/c1ccc(O)c(O)c1)O[C@@H](C(=O)O)[C@@H](OC(=O)/C=C/c1ccc(O)c(O)c1)C(=O)O", "Potency": "> 92 µM (inactive)"}
{"compound": "CCCCCCCCCCCCCC(=O)O", "Potency": "> 92 µM (inactive)"}
{"compound": "NC1=NC(S)C2N=CN=C2N1", "note": "(stereo not given)", "Potency": "1.89 µM (active)"}
{"compound": "CC1=C2[C@H](/C=C(\\C)C(=O)O)CC[C@@H](C)[C@H]2CC1", "Potency": "> 92 µM (inactive)"}
{"compound": "O=C(O)CC(C(=O)O)C(CC(=O)O)C(=O)O", "note": "(stereo not given)", "Potency": "> 92 µM (inactive)"}
{"compound": "OCCNCCO", "Potency": "> 92 µM (inactive)"}
{"compound": "COCC(=O)O", "Potency": "> 92 µM (inactive)"}
{"compound": "O[C@@H]([C@H](O)[C@@H](O)CBr)[C@@H](O)CBr", "Potency": "> 92 µM (inactive)"}
{"compound": "CC1(C)CC(N=C=O)CC(C)(CN=C=O)C1", "note": "(stereo not given)", "Potency": "> 92 µM (inactive)"}
{"compound": "CC12CCC(CC1=O)C2(C)C", "note": "(stereo not given)", "Potency": "> 92 µM (inactive)"}
{"compound": "C=CC(=O)OCCOCCOCCOCCOC(=O)C=C", "Potency": "> 92 µM (inactive)"}
{"compound": "CCCCCCCCO", "Potency": "> 92 µM (inactive)"}
{"compound": "CCCCCCCCCCCC(=O)O", "Potency": "> 92 µM (inactive)"}
{"compound": "C=Cc1ccccc1Cl", "Potency": "> 92 µM (inactive)"}
{"compound": "CC(C)=CCCC(C)CCO", "note": "(stereo not given)", "Potency": "> 92 µM (inactive)"}
{"compound": "Nc1ccc(S(=O)(=O)O)cc1", "Potency": "> 92 µM (inactive)"}
{"compound": "CCC(C)c1ccccc1O", "note": "(stereo not given)", "Potency": "> 92 µM (inactive)"}
{"compound": "C1OCOCO1", "Potency": "> 92 µM (inactive)"}
{"compound": "c1ccccc1", "Potency": "> 92 µM (inactive)"}
{"compound": "Cc1ccccc1C", "Potency": "> 92 µM (inactive)"}
{"compound": "Clc1cc(Cl)c(Cl)cc1Cl", "Potency": "> 92 µM (inactive)"}
